Screens deposited in PubChem BioAssay by National Center for Advancing Translational Sciences (NCATS).
Rows were chosen to be rich in hits. Some 4.7% of all compounds tested hit in one or more screens of this group.
D1 PAM = enhances dopamine response at the human D1 receptor; P21728; HEK293 TREx D1 cells, calcium flux, dopamine EC20 potentiation; potentiation, % at 10 µM; 0.036% of 360,000 active; AID 504651; in the data active = potentiation above about 30%; also: 0% is about no effect
Target sequence (P21728 whole entry, looked up): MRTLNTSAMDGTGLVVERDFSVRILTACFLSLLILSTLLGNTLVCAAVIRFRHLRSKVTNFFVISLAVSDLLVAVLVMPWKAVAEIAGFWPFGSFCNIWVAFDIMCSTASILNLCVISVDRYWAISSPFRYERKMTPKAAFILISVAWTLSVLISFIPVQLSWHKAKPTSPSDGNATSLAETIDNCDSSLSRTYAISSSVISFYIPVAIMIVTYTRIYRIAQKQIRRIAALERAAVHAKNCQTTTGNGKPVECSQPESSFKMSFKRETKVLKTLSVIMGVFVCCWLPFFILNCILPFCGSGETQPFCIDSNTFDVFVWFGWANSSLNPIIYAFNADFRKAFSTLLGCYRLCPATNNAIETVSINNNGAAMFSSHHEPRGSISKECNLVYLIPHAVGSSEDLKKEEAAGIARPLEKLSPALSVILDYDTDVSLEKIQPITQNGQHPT
D1 antagonist = human D1 dopamine receptor antagonism. P21728. HEK293 TREx D1 cells, calcium flux, dopamine EC80; active compounds read low. activity change, negative = inhibition, % at 10 µM. 3.2% of 360,000 active; in the data active = activity change below about -30%; also: % is scaled to controls: 0 for no effect and ±100 for the full control effect
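Using tetracycline-induced force-coupled D1 Hek293 cells and a calcium dye, signals were followed for 180 s after compound, then for 180 s after EC80 dopamine, to detect inhibitors.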
TRHR enhancer = allosterically enhances the human TRH receptor; TRHR cells, fluo-8 calcium fluorescence, EC20 TRH enhancement; 0.66% of 360,000 active; AID 493056; enhancement, % at 2 µM; in the data active = enhancement above about 30%; also: 0% is about no effect
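Enhancer read-out: after compound pinning and an initial kinetic agonist-mode read, an EC20 of TRH (10 nM final) was injected and fluo-8 calcium signal (Ex 480/Em 530) followed at 1 s/cycle for 100 cycles in TRHR-expressing cells.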
TRHR agonist = agonists of human TRH receptor | P34981 | TRHR cells, calcium flux fluo-8, FDSS agonist mode | activation, % at 2 µM | 0.18% of 360,000 active | AID 493084; also: 0% is about no effect
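Read-out: compound-evoked intracellular calcium rise in TRHR cells, fluo-8 dye, kinetic FDSS fluorescence at 1 s/cycle following a 10-cycle baseline. Cells cultured overnight before dye loading (30 min–1.5 h, RT).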
D1 agonist = agonists of human D1 dopamine receptor | 1% of 360,000 active | HEK293 T-REx D1 cells, calcium flux, agonist mode | AID 504660 | P21728 | activation, % at 2 µM; also: 0% is about no effect
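Tetracycline-induced HEK293 TREx D1 cells, force-coupled to calcium signalling, were dye-loaded with a no-wash calcium kit. Compound was pin-added after a 10 s baseline. Fluorescence was read kinetically at 1 cycle/s for 180 s, with calcium rises flagged as agonism.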
Numbers without * were called inactive; x = not tested or not shown; ! = repeats disagree. Rule as the data show it, unless noted: active = activation above about 30%; inactive = the rest.

SMILES	D1 PAM	D1 antagonist	TRHR enhancer	TRHR agonist	D1 agonist
COC(=O)c1nnn(CC(=O)Nc2ccc(Br)c(C)c2)c1N	1	-4	5	0	2
Cc1cc(C)nc(NC(=O)/C=C/c2ccccc2Cl)c1	6	-70*	-2	-1	1
Cc1cccc(OCC(=O)O/N=C(\N)c2ccc(Cl)cc2)c1	0	-43*	26	1	-1
O=C(O/N=C1/CCCc2occc21)c1ccc(Cl)cc1Cl	3	-33*	6	-1	4
CCOC(=O)C1(CCCc2ccccc2)CCN(CCCn2cccn2)CC1	-1	-8	8	0	37*
CCC1=Nc2cc(C(=O)NCCN3CCOCC3)ccc2Sc2ccc(Br)cc21	-14	-36*	-1	1	11
COCCNC(=O)C1CC2Cn3c(nc4cc5ccccc5cc43)C2N1C (stereo unspecified)	5	20	-5	-1	1
CCc1ccc(CNc2ccc3c(c2)ncn3C)cc1	2	-10	31*	0	2
CCC(=O)c1ccc(N2CCCCC2)c(F)c1	-4	-55*	-1	0	-1
Cc1nnc(NC(=O)C(=O)c2cc(C)n(-c3ccc(C)c(C)c3)c2C)s1	-1	1	-5	0	3
COC(=O)c1ccccc1N(C)S(=O)(=O)c1cc2c3c(c1)CC(=O)N3CCC2	-1	0	1	0	2
COc1cc(O)c(C(CCN2CCN(c3ccccc3)CC2)c2ccc(N(C)C)cc2)c(OC)c1 (stereo unspecified)	-9	-80*	-1	0	1
O=C(Cc1ccc(F)cc1)Nc1nnc2n1CCS2	-2	-6	2	1	0
CCn1cc(/C=C/c2cc[n+](C)cc2)c2ccccc21	-7	-9	8	-1	69*
COc1ccc(CNC(=O)Cn2c(=O)oc3cc(S(=O)(=O)N4CCCCCC4)ccc32)cc1	-5	-16	-2	0	10
CCn1cnc2c(Nc3ccc(Cc4cccnc4)cc3)nc(C#N)nc21	4	-2	-8	-1	3
O=C(CNC(=S)N(Cc1ccc(F)cc1)C1CCCCC1)NCC1CCCO1 (stereo unspecified)	3	2	0	0	3
Cn1c(=O)n(CC#N)c2ccccc21	-3	5	1	0	3
COc1ccccc1NS(=O)(=O)c1cc([N+](=O)[O-])ccc1N/N=C/c1c(C)[nH]c2ccccc12	-9	24	1	17	62*
CC(C)[C@H](NC(=O)OCc1ccccc1)C(=O)OCC(=O)NCCc1ccccc1	5	-14	-5	2	4
CNS(=O)(=O)c1cccc(C(=O)OCC(=O)c2cc(C)n(CC3CCCO3)c2C)c1 (stereo unspecified)	1	-13	-1	0	12
COc1ccccc1S(=O)(=O)Cc1ccc(C(=O)NCC2CCCO2)o1 (stereo unspecified)	2	-36*	-2	0	1
C=CCn1c(CNC(=O)c2cccs2)nnc1SCc1ccc(Cl)cc1Cl	-2	3	10	-1	60*
COc1ccc([N+](=O)[O-])cc1NC(=O)Nc1ccc(OC)c(OC)c1	-7	x	1	0	-1
O=C(CCNC(=O)c1ccc(Br)cc1)NCC1COc2ccccc2O1 (stereo unspecified)	2	-41*	-7	0	9
SMILES	D1 PAM	D1 antagonist	TRHR enhancer	TRHR agonist	D1 agonist
COc1cc(SC)ccc1C(=O)OCC(=O)NC(=O)NC(C)C	-7	-66*	-27	0	1
CC(C)Oc1ccc(CNC(=O)c2cccc(NC(=O)N3CCSc4ncccc43)c2)cc1	-2	-7	-1	1	6
CCOC(=O)N1CCc2c(sc3c2c(=O)n(CCc2ccccc2)c(=O)n3Cc2c(F)cccc2Cl)C1	0	8	-1	0	1
Cc1ccc2c(c1)c1c3n2CCN(C(=O)CN2CCN(C)CC2)C3CCC1 (stereo unspecified)	-5	-6	-1	2	6
COC(=O)c1sc2ncn(CC(=O)NCCc3ccc(OC)c(OC)c3)c(=O)c2c1C	-2	5	-3	0	4
CCCCNC(=O)N1CCC(CCC(=O)N(C)Cc2ccccc2)CC1	-7	25	-6	0	-2
O=C(Nc1ccc(Cl)cc1)c1cccs1	-7	-39*	2	0	1
COc1ccc(-c2oc3ncn4nc(COc5ccc(Cl)cc5)nc4c3c2-c2ccc(OC)cc2)cc1	3	29	1	-1	6
CCOc1cc(C)c(Cl)cc1S(=O)(=O)N1CCCC1	-4	-10	-3	-1	1
Cc1ccc(C)c2c1c1ccccc1n2C	-4	12	31*	0	0
COc1cc(OC)cc(C(=O)NC2CC3CCC(C2)N3Cc2ccco2)c1 (stereo unspecified)	-11	-35*	-3	0	0
COc1cc(CNc2ccc3[nH]c(=O)[nH]c3c2)ccc1OCc1ccccc1F	-2	-3	7	0	2
CC1CCN(CCOCCOc2ccccc2Br)CC1	-3	-48*	7	1	5
O=C(Nc1nc2ccccc2[nH]1)c1cccc(F)c1	6	8	-2	1	1
CC(C)c1ccc(-c2noc(SCC(=O)N(C)c3ccc(F)cc3)n2)cc1	-4	-16	3	-1	50*
CC1(C)Cc2cccc(C(=O)Nc3ccncc3)c2O1	-3	6	4	0	4
C#CCOCCOCCOCCNc1nc(N2CCN(C(=O)CCCCCCCCCCNC(=O)[C@@H](CCC(=O)O)n3cc(CCCCCN)nn3)CC2)nc(N2CCN(C(=O)CCCCCCCCCCNC(=O)[C@@H](CCC(=O)O)n3cc(CCCCCN)nn3)CC2)n1	-6	-32*	-10	0	10
NNC(=O)COc1ccc(-c2n[nH]c(C(F)(F)F)c2-c2ccc(Br)cc2)c(O)c1	-8	-37*	-3	2	39*
COCCNC(=O)CN(c1ccccc1OC)S(C)(=O)=O	0	-30*	-2	0	3
COCC1CCN(Cc2cn(Cc3ccccc3)nc2-c2cc3ccccc3o2)CC1	-2	-1	4	-2	39*
Cc1ccc2nc3c(cc(C#N)c(=O)n3-c3nnc(SCc4ccccc4)s3)c(=O)n2c1	-2	-6	1	4	29
O=C(NNC(=O)c1ccccc1[N+](=O)[O-])Nc1ccc(Cl)cc1	-2	-4	1	0	1
